Results as given in ChEMBL document CHEMBL3988442, “University of Dundee, Small-Polar-MMV Screening Library” (2021).
Among all 69,000 compounds or so, about 1,000 (1.4%) showed an effect of 50% or more. The full list was thinned out, with strong results kept by preference.

Test system: Leishmania donovani
Assay: Leishmania intramacrophage assay
Format: functional, organism-based
Design: scale not given: in the data most compounds retested in dose-response had high values

Q: Which “Percent Effect” value (30.3 µM, […]) does the source give for `Cc1ccc(C)c(NCc2nc3n(n2)CCCCC3)c1` here?
A: The value was -6.245%.

Q: Which “Percent Effect” value (30.3 µM, […]) does the source give for `CSc1cccc(CN(C)C(=O)c2cccc(C3CCCNC3)c2)c1` (stereo not given) here?
A: The value was 27.95%.

Q: With `CSc1cccc(CN(C)C(=O)c2ccc(C3CCCNC3)cc2)c1` (stereo not given) as the molecule, how does the “Percent Effect” value (30.3 µM, […]) read?
A: Its value is 52.27%.

Q: Which “Percent Effect” value (30.3 µM, […]) does the source give for `CN(Cc1ccc2c(c1)OCO2)C(=O)c1ccc(C2CCCNC2)cc1` (stereo not given) here?
A: The value was 4.185%.

Q: Which “Percent Effect” value (30.3 µM, […]) does the source give for `CC(C)NC(=O)c1noc2c1CN(Cc1cnn(C)c1)CC2` here?
A: Its value is 0.4989%.

Q: With `Cc1noc(C)c1C(=O)NCc1ccc(N2CCCCCC2)nc1` as the molecule, how does the “Percent Effect” value (30 µM) read?
A: Its value is 36.14%.

Q: With `CNc1nc(C)cc(NCc2cc(C)cc3c(C)c(C)[nH]c23)n1` as the molecule, how does the “Percent Effect” value (30.3 µM, […]) read?
A: The value was 35.88%.

Q: How did the “Percent Effect” value (30.3 µM, […]) turn out when `CCc1[nH]c2c(CNc3nccc(N)n3)cc(C)cc2c1C` was run?
A: The value was 21.52%.

Q: With `CCc1[nH]c2c(CNc3cc(C)nc(NC)n3)cc(C)cc2c1C` as the molecule, how does the “Percent Effect” value (30.3 µM, […]) read?
A: Its value is 71.01%.

Q: How did the “Percent Effect” value (30.3 µM, […]) turn out when `CCc1[nH]c2c(CNc3nc(C)cc(NC)n3)cc(C)cc2c1C` was run?
A: Its value is 89.36%.

Q: `CNc1cc(C)nc(NCc2cc(C)cc3c(C)c(C)[nH]c23)n1` was tested. Which “Percent Effect” value (30.3 µM, […]) did it give?
A: The value was -40.33%.

Q: For `CCc1[nH]c2c(CNc3cncc(C(=O)OC)n3)cc(C)cc2c1C`, which “Percent Effect” value (30.3 µM, […]) is on record?
A: The value was -70.43%.

Q: How did the “Percent Effect” value (30.3 µM, […]) turn out when `CC(C)c1ccc(S(=O)(=O)NC2CCN(CC(F)(F)F)C2)cc1` (stereo not given) was run?
A: Its value is 20.88%.

Q: For `O=C(CC1CCCC1)N1CCCC1c1ccc(CN2CCOCC2)cn1` (stereo not given), which “Percent Effect” value (30.3 µM, […]) is on record?
A: The value was 7.793%.

Q: `COc1ccccc1CN1C[C@@H](F)[C@@H](OCc2nc3ncccc3[nH]2)C1` was tested. Which “Percent Effect” value (30.3 µM, […]) did it give?
A: Its value is 33.82%.

Q: `CCC(NC(=O)Cn1ccc(=O)n(C)c1=O)c1ccc(OC)cc1` (stereo not given) was tested. Which “Percent Effect” value (30.3 µM, […]) did it give?
A: Its value is 24.09%.

Q: Which “Percent Effect” value (30.3 µM, […]) does the source give for `CCc1ocnc1C(=O)Nc1ccc2ccn(CCN(C)C)c2c1` here?
A: Its value is -1.774%.

Q: For `COCC1CC2(CCN(Cc3nccs3)CC2)CN1Cc1ccccn1.O=C(O)C(F)(F)F.O=C(O)C(F)(F)F.O=C(O)C(F)(F)F` (stereo not given), which “Percent Effect” value (30.3 µM, […]) is on record?
A: The value was 50.9%.

Q: With `COCC1CC2(CCN(Cc3ccccn3)CC2)CN1c1ncccn1.O=C(O)C(F)(F)F.O=C(O)C(F)(F)F.O=C(O)C(F)(F)F` (stereo not given) as the molecule, how does the “Percent Effect” value (30.3 µM, […]) read?
A: The value was -16.53%.

Q: With `COCC(=O)N1CCC2(CC1)CC(COC)N(Cc1ccccn1)C2.O=C(O)C(F)(F)F` (stereo not given) as the molecule, how does the “Percent Effect” value (30.3 µM, […]) read?
A: The value was 12.17%.

Q: How did the “Percent Effect” value (30 µM, 30.03 µM) turn out when `O=C(O)C(F)(F)F.O=C1CC[C@H]2[C@H](CCN2C(=O)C2CCOCC2)N1Cc1ccncc1` was run?
A: Its value is 15.79%.

Q: Which “Percent Effect” value (30 µM, 30.03 µM) does the source give for `CS(=O)(=O)c1ccc(CNC(=O)N2CCC(c3ccccc3)CC2)cc1` here?
A: The value was -1.511%.

Q: With `Cn1cc(CN2C[C@@H]3CN(C(=O)c4cccn4C)CCO[C@@H]3C2)cn1` as the molecule, how does the “Percent Effect” value (30.3 µM, […]) read?
A: The value was 58.31%.

Q: How did the “Percent Effect” value (30.3 µM, […]) turn out when `Cc1cc(CN2C[C@@H]3CN(C(=O)c4cccn4C)CCO[C@@H]3C2)no1.O=C(O)C(F)(F)F` was run?
A: Its value is 11.08%.

Q: With `Cn1cccc1C(=O)N1CCO[C@@H]2CN(Cc3ccco3)C[C@@H]2C1` as the molecule, how does the “Percent Effect” value (30.3 µM, […]) read?
A: Its value is 19.73%.

Q: Which “Percent Effect” value (30.3 µM, […]) does the source give for `COCC1CN(CC2CC2)Cc2nn(CC3CC3)cc21.O=C(O)C(F)(F)F` (stereo not given) here?
A: Its value is 8.658%.

Q: How did the “Percent Effect” value (30 µM, 30.03 µM) turn out when `O=C1OCCN1CCOc1nc(-c2ccccc2Cl)no1` was run?
A: The value was 4.618%.

Q: For `CC(C(=O)Nc1ccc(Cl)cn1)n1ccc(C(F)(F)F)n1` (stereo not given), which “Percent Effect” value (30.3 µM, […]) is on record?
A: The value was 46.39%.

Q: How did the “Percent Effect” value (30.3 µM, […]) turn out when `Cc1cnc(NC(=O)C(C)n2ccc(C(F)(F)F)n2)s1` (stereo not given) was run?
A: Its value is 59.23%.

Q: For `Cc1ccc(NC(=O)C(C)n2ccc(C(F)(F)F)n2)nc1` (stereo not given), which “Percent Effect” value (30.3 µM, […]) is on record?
A: The value was 38.05%.

Q: How did the “Percent Effect” value (30 µM) turn out when `Cc1cc(C(=O)N2CCCCC2C)ccc1NC(=O)N1CCOCC1` (stereo not given) was run?
A: The value was 22%.

Q: Which “Percent Effect” value (30.3 µM, […]) does the source give for `O=C(O)C(F)(F)F.c1cnc(N2Cc3nccn3CC(COc3cccnc3)C2)nc1` (stereo not given) here?
A: The value was 5.012%.

Q: Which “Percent Effect” value (30.3 µM, […]) does the source give for `CN(C)c1ncc(-c2cncn2CCc2ccc3c(c2)OCCO3)cn1.Cl` here?
A: The value was 20.21%.

Q: `Cc1cccc(C2(C(=O)NCCCn3cccn3)CC2)c1` was tested. Which “Percent Effect” value (30 µM, 30.03 µM) did it give?
A: The value was 17.4%.

Q: How did the “Percent Effect” value (30.3 µM, […]) turn out when `Cc1ccc(C(CCNCCN(C)C)C2CCOC(C)(C)C2)cc1.O=C(O)C(=O)O` (stereo not given) was run?
A: The value was 99.98%.

Q: With `CCN(CC)CCCNCC1CCOC(C)(C)C1` (stereo not given) as the molecule, how does the “Percent Effect” value (30.3 µM, […]) read?
A: The value was 15.48%.

Q: Which “Percent Effect” value (30.3 µM, […]) does the source give for `Cc1ccc(C(C(=O)NCCN2CCC(CO)CC2)N(C)C)cc1` (stereo not given) here?
A: Its value is 25.71%.

Q: Which “Percent Effect” value (30.3 µM, […]) does the source give for `Cc1ccc(C)c(C(=O)N2CCOC(CCN(C)C)C2)c1` (stereo not given) here?
A: The value was 10.51%.

Q: For `COCCn1ccc2cc(C(=O)NC3CCOC(C)(C)C3)ccc21` (stereo not given), which “Percent Effect” value (30.3 µM, […]) is on record?
A: The value was 4.385%.

Q: `Cc1ccc(C(CCNCCCN(C)C)C2CCOC(C)(C)C2)cc1.O=C(O)C(=O)O` (stereo not given) was tested. Which “Percent Effect” value (30.3 µM, […]) did it give?
A: Its value is 85.22%.

Q: Which “Percent Effect” value (30 µM) does the source give for `CCc1noc(C(C)N2CCC(C)CC2)n1` (stereo not given) here?
A: Its value is 28.8%.

Q: With `Cn1nc(COc2cccnc2)c2c1CCN(c1cnccn1)C2.O=CO.O=CO` as the molecule, how does the “Percent Effect” value (30 µM, 30.03 µM) read?
A: Its value is -2.364%.

Q: `CCCn1nc(C)c(C(=O)N(C)[C@@H]2CC[C@@H](OC)[C@@H]2O)c1C` was tested. Which “Percent Effect” value (30.3 µM, […]) did it give?
A: Its value is 19.04%.

Q: How did the “Percent Effect” value (30 µM) turn out when `CC(C(=O)Nc1ccc(N2CCCC2)nc1)n1cccn1` (stereo not given) was run?
A: The value was 19.04%.

Q: How did the “Percent Effect” value (30.3 µM, […]) turn out when `Cc1noc(C)c1CCCNC(=O)C1CCN(C(C)C)CC1` was run?
A: Its value is 24.48%.

Q: Which “Percent Effect” value (30.3 µM, […]) does the source give for `CCN1CC(C(=O)NCc2ccc3c(c2)nc(C)n3C)CCC1=O` (stereo not given) here?
A: Its value is 73.45%.

Q: Which “Percent Effect” value (30.3 µM, […]) does the source give for `Cc1nc2cc(CNC(=O)C3CC(=O)N(C4CCCC4)C3)ccc2n1C` (stereo not given) here?
A: The value was 2.689%.

Q: Which “Percent Effect” value (30.3 µM, […]) does the source give for `Cc1nc2cc(CNC(=O)C3CC(=O)N(CCN(C)C)C3)ccc2n1C` (stereo not given) here?
A: Its value is 7.725%.

Q: For `CC(C)c1cc(C(=O)O)nc2[nH]c(=O)[nH]c(=O)c12`, which “Percent Effect” value (30.3 µM, […]) is on record?
A: The value was -5.63%.

Q: Which “Percent Effect” value (30 µM) does the source give for `CCCc1nc(CN2CCCN(Cc3nccn3C)CC2)no1` here?
A: Its value is 36.47%.
